Screening data deposited in PubChem BioAssay by National Center for Advancing Translational Sciences (NCATS).
CHX counter: counter-screen for Shiga toxin inhibitors: cycloheximide protein synthesis inhibition; cell reporter, cycloheximide protein synthesis inhibition counterscreen; max response, %; hit rate 12% among 300,000; AID 2314; in the data active means max response mostly above about 13%, no sharp cut-off; inactive means mostly below about 14%; further: read at 38.3 µM for the half of the compounds with a filed dose; 0% is about no effect
HCV inhibitor: blocks hepatitis C virus. Potency, µM (titrated, usually from 41.8 µM), for inactives: at the top dose activity change, negative = inhibition, hits mostly inhibitors. Huh7.5.1 HCVcc-Cre infection, luciferase reporter, 44 h. hit rate 3.4% among 340,000; active means well fitted inhibition curve with a large enough effect; inconclusive means small, poorly fitted or top-dose-only effect, or another doubt; inactive means no such curve, though single readings can be large or run the other way; further: potency means the concentration at half of the fitted maximal effect; on the % scale 0 is the no-effect control and ±100 the full control effect
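Whole-lifecycle infectious HCVcc-Cre system; cells 1,000/well, compound then virus (~0.5 moi) added 4 h after plating, 44 h culture. Luciferase read 15 sec following 15 min substrate incubation, room temp.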
Shiga inhibitor: inhibitors of Shiga toxin in Vero cells. Vero cells, Shiga toxin protein synthesis inhibition reporter. inhibition, % at 38.7 µM. hit rate 9.2% among 290,000. AID 2315; in the data active means inhibition mostly above about 28%, no sharp cut-off; inactive means mostly below about 43%; further: 0% is about no effect
MARV entry inh: Marburg virus entry inhibition; Marburg virus pseudotyped entry inhibition, cell reporter; Potency, µM (series often up to 37.8 µM), inactives show at the highest dose activity change, negative = inhibition, actives largely listed as inhibitors; hit rate 1.8% among 300,000; AID 540276; calls by dose curve; tested in HEK293 cells; further: potency means the concentration at half of the fitted maximal effect; on the % scale 0 is the no-effect control and ±100 the full control effect
FMDV inh: antivirals against foot and mouth disease virus; FMDV antiviral cell-based qHTS; hit rate 1.2% among 410,000; Potency, µM (highest dose often 57.9 µM), inactives show at the highest dose activity change, negative = inhibition, most hits filed as inhibitors; calls by dose curve; tested in HEK293T cells; further: read-out not given here; potency means the concentration at half of the fitted maximal effect; on the % scale 0 is the no-effect control and ±100 the full control effect; nearly all actives have a fitted effect of over 45% in size
Lassa entry inh: inhibitors of Lassa virus binding or cell entry. Lassa virus pseudotype entry inhibition, cell reporter. Potency, µM (top dose mostly 37.9 µM), for inactives: at the highest dose activity change, negative = inhibition, actives largely listed as inhibitors. hit rate 1.2% among 300,000; calls by dose curve; tested in HEK293 cells; further: potency means the concentration at half of the fitted maximal effect; on the % scale 0 is the no-effect control and ±100 the full control effect; nearly all actives have a fitted effect of over 50% in size
An asterisk follows results filed as active; u = inconclusive; x = no result given; [ ] = dose if it differs, or a comment. Hits are enriched below; roughly 13% of the tested compounds scored in any of these assays.

SMILES | CHX counter | HCV inhibitor | Shiga inhibitor | MARV entry inh | FMDV inh | Lassa entry inh
C=CCc1c(C)nc2cc(-c3ccc(C)cc3)[nH]n2c1=O | 54* | -21% | 72* | x | 1% | x
CC(=O)Nc1nnc(-c2c(-c3ccccc3Cl)noc2C)o1 | -2 | 7% | -10 | -8%[14.2 µM] | -3% | 9%
COc1cccc(NC(=O)c2ncc(Cl)c(Cl)c2Cl)c1 | 32* | 10% | 63* | -27% | 28% | u
COc1cc(SC)ccc1C(=O)Nc1cccc(S(=O)(=O)NC2=NCCC2)c1 | x | u | x | x | 14% | x
CCCCNS(=O)(=O)c1ccc2nc(SCC(=O)Nc3cccc(F)c3)[nH]c2c1 | -5 | 9% | -12 | -6% | -20% | -16%
Cc1ccccc1NC(=O)OCc1ccccc1 | 28* | 1% | 59* | 5%[46.1 µM] | 30% | 8%[46.1 µM]
Cc1ccc(-n2nnc3c(=O)n(Cc4ccccc4C)cnc32)cc1 | -1 | 9% | -3 | x | -27% | x
COC(=O)N/N=C/c1c[nH]c2ccccc12 | 1 | -7% | 10 | 22% | 0% | 0%
CCCCOc1ccc(C2=CSC3=NCCN23)cc1[N+](=O)[O-] | -2 | u | 2 | 22µM* | -18% | -27%
CCOC(=O)c1c(-c2ccc(F)cc2)csc1NC(=O)C1CCCO1 (centres undefined) | -3 | -16% | -6 | -28%[46.1 µM] | -27% | -21%
Cc1oc(-c2ccccc2)cc1C(=O)Nc1cccc(/C=C/C(=O)O)c1 | -1 | 7% | 12 | u | 6% | -12%
Cc1ccc(C(C)C)c(OCCCN(C)Cc2ccccc2)c1 | -3 | -4% | 11 | 8.2µM* | -7% | u
Cc1c(C(=O)Nc2ccc(S(=O)(=O)NCC3CCCO3)cc2)cccc1[N+](=O)[O-] (centres undefined) | -2 | u | -2 | u | 27% | -29%[46.1 µM]
CCn1c(C)nc2cc(C(=O)N/N=C/c3ccccc3)ccc21 | 34* | -1% | 94* | 10%[46.1 µM] | 27% | 9%
O=C(NNC(=O)c1ccc(F)cc1F)c1ccc2c(c1)OCO2 | 48* | -1% | 62* | 6%[46.1 µM] | 65% | x
CC1CCN(CCCn2c(SCC(=O)Nc3ccccc3Cl)nc3ccccc3c2=O)CC1 | -10 | 11µM* | -20 | u | -13% | 6.3µM*
CC(Sc1ncnc2ccccc12)C(=O)Nc1ccc2c(c1)OCCO2 (centres undefined) | 14 | 13µM* | -2 | u | 16µM* | -23%
Cc1ccc(C(=O)Nc2ccc3c(c2)OCO3)cc1 | 25* | u | 56 | u | -51% | u
COc1ccc2c(-c3ccccc3)cc(SCC(N)=O)nc2c1 | -2 | u | -6 | 5.6µM* | -23% | u
Cc1cccc(C)c1NC(=S)NC(=O)CCc1ccccc1 | -2 | -2% | 1 | -21% | -19% | u
COc1ccc(NC(=O)O/N=C/c2ccccc2Cl)cc1 | 30* | 7% | 72* | x | 64% | x
Cc1cccc(NC(=O)CSc2ccc(-c3cccs3)nn2)c1C | 13* | -9% | 11 | u | 12% | 7%
O=C(Nc1cn(-c2ccccc2)nc1-c1cccs1)c1ccco1 | 18* | u | 92* | u | -24% | 3%
CCCC(=O)NC(c1ccc(C(C)C)cc1)c1ccc2cccnc2c1O (centres undefined) | -2 | 1.8µM* | -10 | u | -16% | 4.5µM*
O=C(c1cccc(Cl)c1)N1CCCC(C(=O)N2CCN(c3ccccc3)CC2)C1 (centres undefined) | 24* | 6% | 50* | u | -15% | -8%
SMILES | CHX counter | HCV inhibitor | Shiga inhibitor | MARV entry inh | FMDV inh | Lassa entry inh
CCN1C(=O)/C(=C/N2CC(C)CC(C)C2)SC1=S (centres undefined) | 6 | 4% | -6 | 1% | -2% | 5%
CCOC(=O)c1ccc(CN(Cc2ccccc2)S(=O)(=O)c2ccc(C)cc2)cc1 | x | x | x | x | 3% | 11µM*
Cc1ccn2cc(-c3cccc(NC(=O)c4cccs4)c3)nc2c1 | 22* | -26% | 36 | u | 14% | -13%
Cc1ccc(-c2nn3c(C)nnc3c3ccccc23)cc1S(=O)(=O)NCc1ccco1 | 51* | u | 37* | -26% | x | u
O=C(Nc1cccc(/C=C/c2ccccn2)c1)c1cc(Cl)ccn1 | 29* | 5µM* | 43* | 24%[46.1 µM] | 19% | x
O=C(NCc1ccc2c(c1)OCO2)C(=O)NC1CCCCC1 | 1 | 7% | -4 | 7%[46.1 µM] | -5% | 1%
CCN(CC)S(=O)(=O)c1ccc(/C(O)=C2/C(=O)C(=O)N(CCOC)C2c2ccccc2)cc1 (centres undefined) | -1 | u | -1 | 8% | -17% | 0%
Cc1[nH]c2ccccc2c1C=NNC(=O)c1cc(-c2cccnc2)nc2ccccc12 | x | u | x | x | -29% | x
Nc1ccc2c(c1)COC2=O | 34* | -4% | 83* | u | 59% | 17%
CC(=O)C1=NOC(CNc2ncc(C(F)(F)F)cc2Cl)C1 (centres undefined) | 17* | 3% | 81 | 7%[46.1 µM] | 10% | -2%[46.1 µM]
CCN(Cc1ccccc1)C(=O)Cn1c(=O)n(-c2ccc(C)c(C)c2)c(=O)c2c(C)c(C)sc21 | x | x | x | -30%[46.1 µM] | -15% | -18%[46.1 µM]
C1CNC(C23CC4CC(CC(C4)C2)C3)=N1 | 25 | 2% | 56* | 7%[46.1 µM] | 5% | 8%[46.1 µM]
CC(C)(C)c1ccc(-n2ncc3c2CCCC3NC(=O)c2cnccn2)cc1 (centres undefined) | 30* | 4.5µM* | 73* | u | -14% | u
O=c1[nH]c2ccccc2nc1/C=C/c1ccccc1 | 45* | -16% | 59* | -1%[46.1 µM] | 38% | 10%[46.1 µM]
Cc1cccc(C)c1NC(=O)N1CC=CCC1 | 3 | 10% | -9 | x | -23% | x
N#Cc1ccc(NC(=O)Nc2cccc(C#N)c2)cc1 | -1 | 10µM* | 13 | x | u | x
CC1(C)NC(=O)N(CCCCOc2ccc3ccccc3c2Cl)C1=O | 54* | u | 88* | u | 5% | u
O=C(CCC1CCCC1)Nc1ccc([N+](=O)[O-])cn1 | 35* | 1% | 54* | u | 41% | -27%
c1ccc(-c2nc(-c3ccccn3)nc(-c3ccccn3)n2)nc1 | 1 | -25% | -7 | -1% | -19% | -6%
COc1ccc2occ(C(=O)c3coc4ccc(O)c(CN(C)C)c34)c2c1 | 4 | u | 31 | u | -4% | -14%
O=C(OCCC12CC3CC(CC(C3)C1)C2)c1ccc(NCc2cc(O)ccc2O)cc1 | x | 2.2µM* | x | 1.8µM* | u | 1.3µM*
CCOC(=O)Nc1ccc2c(c1)N(C(=O)CCN(CC)CC)c1ccccc1S2=O (centres undefined) | 6 | -4% | -7 | u | -11% | 18µM*
NC(=O)CCCSc1nc2ccccc2[nH]1 | -1 | 14% | -17 | 24%[46.1 µM] | 1% | 4%[46.1 µM]
